The source of these data is PubChem BioAssay AID540276 (National Center for Advancing Translational Sciences (NCATS), 2011).

Structures are written as SMILES. Hit rate of the full screen: of about 300,000 compounds, about 5,400 (1.8%) were called active. Roughly 28% stayed inconclusive and do not appear here. The entries come from a sample that favours actives as a whole. Values without a mark were called inactive. The call rests on the fitted dose curve; tested in HEK293 cells.
On the % scale 0 is the no-effect control and ±100 the full control effect; potency means the concentration at half of the fitted maximal effect.

A short description of the test: qHTS for inhibitors of binding or entry into cells for Marburg Virus. The note with it: Marburg virus pseudotyped entry inhibition, cell reporter; series mostly up to 37.8 µM; activity change, negative = inhibition: at the top concentration. In general terms: qHTS replaces the single test concentration by a dilution series.
`Cc1c(CCO)c(=O)[nH]n1C(=O)c1c(F)cccc1F`: the Potency is 2.06 µM (active). As to `Cc1ccc(C(=O)Nc2ccc(NC(=O)c3cccs3)cc2)c(C)c1`, the “activity change, negative = inhibition” value was -1.43% [at 46.1 µM]. Still for that read-out and setting: the figure for `c1ccc(-c2cn3cccnc3n2)cc1` is 17.4%. `Cc1ccc(NC(=O)CSc2nc(=O)n(CCN(C)C)c3c2CCCC3)c(C)c1`: the “activity change, negative = inhibition” value is 21.1%. With `CCOc1ccc(C(=O)Nc2c3c(nn2-c2ccccc2)CS(=O)(=O)C3)cc1`, the “activity change, negative = inhibition” value is -5.01%.

Consider `Cc1ccc(-c2noc(CCC(N)=O)n2)cc1`, for which the “activity change, negative = inhibition” value is 7.01%. As to `COc1cccc(CNC(=O)CCC2CCCN(C(=O)c3ccc(F)c(Cl)c3)C2)c1` (stereo not given), the “activity change, negative = inhibition” value was 2.45%.

Regarding `COc1cccc(C(=O)Nc2c3c(nn2-c2cccc(C)c2C)CS(=O)(=O)C3)c1OC`, the Potency was 18.3 µM (active). Regarding `Cc1cc(C)cc(OCC(=O)Nc2nc3ccc([N+](=O)[O-])cc3s2)c1`, the “activity change, negative = inhibition” value was 16.2%. For `Cc1ccc(S(=O)(=O)NCC(=O)Nc2ccc3c(c2)OCCO3)cc1`, the “activity change, negative = inhibition” value is 4.18%. On the same count and under the same terms, the figure for `O=C(NNC(=O)c1ccc(Cl)nc1)c1ccc(Br)cc1` is -3.9% [at 46.1 µM]. For `CC(C)CCNC(=O)c1ccc2c(Cl)c3c(nc2c1)CCC3`, the Potency is 10 µM (active). Take `O=C(O)c1ccc(S(=O)(=O)c2ccccc2)s1`: the “activity change, negative = inhibition” value was 0.365% [at 46.1 µM]. With `CC(=O)Oc1ccccc1[C@@H]1OC(=O)c2ccccc2N1C(C)=O`, the “activity change, negative = inhibition” value is -23.5%. `N#CC1=C(SCc2ccc(C#N)cc2)N=C(N)C(c2nc(-c3ccccc3)cs2)C12CCCCC2` (stereo not given): the Potency was 7.08 µM (active). Turning to `Cc1nc2cc3c(cc2s1)OCO3`, the “activity change, negative = inhibition” value was 23.4%. On to `CCOc1ccc(CN2CCN(Cc3ccon3)CC2CCO)cc1` (stereo not given), for which the “activity change, negative = inhibition” value is -4.65% [at 46.1 µM]. Consider `CC1(C)CC(=O)c2ccc(O)cc2O1`, for which the “activity change, negative = inhibition” value was -6.25% [at 46.1 µM]. For the compound `CCCCNC1(C#N)CCN(Cc2ccccc2)CC1`, the “activity change, negative = inhibition” value is 0.651%. For the compound `COc1ccc(N2CCN(S(=O)(=O)c3cc(Br)cnc3N)CC2)cc1`, the “activity change, negative = inhibition” value was 14.7% [at 46.1 µM]. `O=C(Nc1ccccc1)c1ccc(NC(=O)c2cccs2)cc1`: the “activity change, negative = inhibition” value was -16.6% [at 46.1 µM]. The same measure, in the same setting: the figure for `CS(=O)(=O)c1ccc(Cl)c(NC(=O)COC(=O)c2cccc(S(=O)(=O)N3CCCC3)c2)c1` is 13.1% [at 46.1 µM]; for `c1ccc(C2c3[nH]c4ccccc4c3CCN2Cc2cccn2-c2cccnc2)nc1` (stereo not given) it is -6.35% [at 46.1 µM]. In the case of `Oc1ccc(N2CCN(C(=S)NCc3ccccc3)CC2)cc1`, the Potency was 3.16 µM (active).

On to `Cc1cc(OCC(=O)NCC(O)c2ccccc2)c2c(C)c(C)c(=O)oc2c1` (stereo not given), for which the “activity change, negative = inhibition” value is -12.1% [at 46.1 µM].

For the compound `C=CCN1CCN(C(=O)CCCc2ccccc2)CC1`, the Potency was 2.51 µM (active). In the case of `COc1cccc(-c2nc3cc(C)ccc3o2)c1`, the Potency was 6.31 µM (active).

On to `C/C(=N\NC(=O)Cc1ccc(Cl)cc1)c1ccccn1`, for which the Potency was 3.26 µM (active). Turning to `CCCCC(=O)NC(c1ccc(OC)c(OC)c1)c1ccc2cccnc2c1O` (stereo not given), the Potency is 3.16 µM (active). With `OCCNc1nc2ccccc2n1-c1ncnc2sc3c(c12)CCC3`, the Potency was 11.2 µM (active).

With `CCOc1ccc(S(=O)(=O)N2CCN(C(=O)c3oc4ccccc4c3C)CC2)cc1`, the “activity change, negative = inhibition” value was -34.1%. The same measure, in the same setting: the figure for `COc1ccc(CCNc2nc(C)cc(C)n2)cc1OC` is 0.762% [at 46.1 µM]. On to `COc1cccc(C(=O)N2CCCC(CCC(=O)NCc3ccc(F)c(F)c3)C2)c1` (stereo not given), for which the “activity change, negative = inhibition” value was -21.9%. On to `CC(=O)c1cc2c(cc1NC(=O)CN1CCCCCC1)OCO2`, for which the “activity change, negative = inhibition” value is -27.1% [at 46.1 µM]. Turning to `O=C(Cc1ccc(Br)cc1)N1CCN(c2ccccn2)CC1`, the “activity change, negative = inhibition” value is 6.67%.

As to `COCCn1c(C)cc(C(=O)CSc2nnc(C3CC3)n2C2CC2)c1C`, the “activity change, negative = inhibition” value was 10.6%. On the same count and under the same terms, the figure for `Cc1ccc(S(=O)(=O)N2CCCC(C(=O)N3CCN(C)CC3)C2)cc1` (stereo not given) is 8.49%; for `COc1ccc(CNC(=O)C(C)NCc2ccccc2Cl)cc1` (stereo not given) it is -8.02%. In the case of `O=C(Nc1cnn(Cc2ccc(Cl)cc2)c1)C1CCCC1`, the “activity change, negative = inhibition” value is 2.69%. In the case of `O=C(Nc1ccc(S(=O)(=O)N2CCCCCC2)cc1)c1c(F)cccc1F`, the “activity change, negative = inhibition” value was -9.13%. Consider `O=C(NCc1ccc2c(c1)OCO2)c1ccc2c(c1)C(=O)N(CC1CCCO1)C2=O` (stereo not given), for which the “activity change, negative = inhibition” value was 10.7%. Take `O=C(c1ccc(S(=O)(=O)N2CCCC2)cc1)N1CCN(c2ccccc2F)CC1`: the “activity change, negative = inhibition” value is 2.26%. On to `CN(C(=O)CCNC(=O)Cn1ccc2ccccc2c1=O)c1ccc(Br)cc1`, for which the Potency result is “inactive”. As for `CCN(Cc1ccccc1)C(=O)Cc1ccc(OC)c(S(=O)(=O)N2CCOCC2)c1`, the “activity change, negative = inhibition” value was -9.98%.

On to `CC(NCc1nc2ccccc2n1C)C12CC3CC(CC(C3)C1)C2` (stereo not given), for which the Potency is 11.2 µM (active).

As for `CCCC(CNC(=O)COC(=O)C1=NNC(=O)CC1)c1ccc(Cl)cc1Cl` (stereo not given), the “activity change, negative = inhibition” value was -8.92% [at 46.1 µM]. For `O=C(O)C[C@H](C(=O)OC[C@H]1CCCO1)N1CCOCC1`, the “activity change, negative = inhibition” value is 20%. Still for that read-out and setting: the figure for `CN(Cc1ccccc1)C(=O)C1CCCN(c2ncnc3c2nc2n3CCCCC2)C1` (stereo not given) is -26.2% [at 46.1 µM]. For the compound `COc1cc2c(cc1OC)/C(=C/C(=O)c1ccc(NC(C)=O)cc1)NCC2`, the “activity change, negative = inhibition” value is -26.2%. As to `CC(C)CN1CC(C)C(=O)N(c2ccccc2)C1=S` (stereo not given), the “activity change, negative = inhibition” value is 0.536% [at 46.1 µM].
